Measurements: PubChem BioAssay (NCATS)
Inconclusive results are not listed. Activity calls are given as the source filed them. Calls follow the shape of the dose curve; as a rule, active = well fitted cell-killing curve with a large enough effect; inconclusive = small, poorly fitted or top-dose-only effect, or effect the other way; inactive = flat fitted curve, though single readings scatter. *1 amine or outer side, *2 acyl side, *3 side chain or, on linkers, in order; H or OH if unused. Where a SMILES comes first, the peptide text is derived from it. Bridges are numbered along the chain shown (N, C = ends). [ ]: non-standard residue; d: D form. The star is where a group is joined. pTerphenylCO(4''-OnC5H11) = CCCCCOc1ccc(-c2ccc(-c3ccc(C(=O)*)cc3)cc2)cc1; Orn(4R-OH,5R-OH) = O=C([C@H](C[C@@H](O)[C@@H](O)N[*:3])N[*:1])[*:2]; hTyr(3S-OH,4S-OH) = N[C@H](C(=O)O)[C@H](O)[C@@H](O)c1ccc(O)cc1; Pro(3S-OH,4S-Me) = C[C@H]1CN[C@H](C(=O)O)[C@H]1O; Hyp = O=C(O)[C@@H]1C[C@@H](O)CN1

Tests used:
Experiment in all cases: Primary qHTS to identify gynecologic anti-cancer compounds using libraries of approved drugs and bioactive compounds (AID 1345084); also: nearly all actives have a fitted effect of over 55% in size
Conditions in all cases: Gynecologic cancer cell panel viability, ATPlite luminescence, 48 h; series mostly up to 57.5 µM
[1] = system: PA-1
Procedure, shortened: (§1)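 Five-point cytotoxicity, 48 h drug exposure at 37 C, 5% CO2, on cells seeded 16 h beforehand. ATP content read by ATPlite luminescence.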

[2] = system: SKOV3
Procedure, shortened: as §1

[3] = system: Tov-21-G
Procedure, shortened: as §1

[4] = system: Tov112D
Procedure, shortened: as §1
% is scaled to controls: 0 for no effect and ±100 for the full control effect; potency is read from the fitted curve at half-maximal effect.

CCC/C=C\C=C/CCc1cc(O)c([C@@H]2O[C@H](CO)[C@@H](O)[C@H](O)[C@H]2O)c(O)c1C(=O)OC
inactive: Potency [1] | Potency [2] | Potency [3] | Potency [4]

O=[N+]([O-])c1ccc(Oc2ccc3c(c2)CCC(c2ccccc2)O3)nc1 (centres undefined)
inactive: Potency [1] | Potency [2] | Potency [3] | Potency [4]

CC(C)(C)c1ccc(C(=O)Nc2cc(Cl)c(Br)cc2C(=O)O)cc1
inactive: Potency [1] | Potency [2] | Potency [3] | Potency [4]

C=C1/C(=C/C=C2\CCC[C@]3(C)[C@@H]([C@@H](C)OCCC(O)(CC)CC)CC[C@@H]23)C[C@@H](O)C[C@@H]1O
inactive: Potency [1] | Potency [2] | Potency [3] | Potency [4]

C/C=C(\C)C(=O)O[C@@H]1[C@@H](C)[C@]2(O)[C@@H]3C=C(C)C(=O)[C@H]3CC(CO)=C[C@H]2C2C(C)(C)[C@@]21OC(=O)C(C)CC (some centres undefined)
inactive: Potency [1] | Potency [2] | Potency [3] | Potency [4]

COc1cc2c(cc1OCCCN1CCCC1)N=C(N)C21CCC1
inactive: Potency [1] | Potency [2] | Potency [3] | Potency [4]

CC(=O)OC1C(=O)C2C3OCC4=C3[C@@](C)(CC[C@@H]4O)CC[C@]2(C)[C@H]1C(C)C (some centres undefined)
inactive: Potency [1] | Potency [2] | Potency [3] | Potency [4]

COc1ccccc1N1CCN(CC(C(=O)NC(C)(C)C)c2ccccc2)CC1 (centres undefined)
inactive: Potency [1] | Potency [2] | Potency [3] | Potency [4]

CN1CCN(C2=Nc3ccccc3Nc3ccc(OS(=O)(=O)C(F)(F)F)cc32)CC1
inactive: Potency [1] | Potency [2] | Potency [3] | Potency [4]

CCCC(CCC)C(=O)NCc1ccc2c(cnn2-c2ccccc2OC)c1
inactive: Potency [1] | Potency [2] | Potency [3] | Potency [4]

Fc1ccc(N2CCCCC2)c(NC(=S)c2ccncc2)c1
inactive: Potency [1] | Potency [2] | Potency [3] | Potency [4]

O=C(NCCN1CCC(n2c(=O)[nH]c3ccccc32)CC1)c1ccc2ccccc2c1
inactive: Potency [1] | Potency [2] | Potency [3] | Potency [4]

Clc1cccc(COc2cncc(N3CCNCC3)n2)c1
inactive: Potency [1] | Potency [2] | Potency [3] | Potency [4]

O=C(NCCCc1ccccc1)C1CCC(CNS(=O)(=O)c2cccc3nsnc23)CC1 (centres undefined)
inactive: Potency [1] | Potency [2] | Potency [3] | Potency [4]

C=C(C)C(=O)O[C@H]1[C@H]2C(=C)C(=O)O[C@@H]2/C=C(\CO)CC/C=C(/C=O)[C@@H]1O
inactive: Potency [1] | Potency [2] | Potency [3] | Potency [4]

COC(=O)C(Cc1ccc(OCCn2c(=O)sc3cc(C(=O)c4ccccc4)ccc32)cc1)C(=O)OC
inactive: Potency [1] | Potency [2] | Potency [3] | Potency [4]

C=C1/C(=C/C=C2\CCC[C@]3(C)[C@@H]([C@H](C)/C=C/[C@H](O)C4CC4)CC[C@@H]23)C[C@@H](O)C[C@@H]1O
inactive: Potency [1] | Potency [2] | Potency [3] | Potency [4]

CC[C@H]1CN(c2nc(N)c(C(N)=O)nc2Cl)CCN1C1CCN(Cc2ccc(Cl)cc2)CC1
inactive: Potency [1] | Potency [2] | Potency [3] | Potency [4]

O=c1[nH]c2ccccc2n1CCN1CCN(c2cccc(C(F)(F)F)c2)CC1
inactive: Potency [1] | Potency [2] | Potency [3] | Potency [4]

COc1c2c(nc3occc13)C(CC=C(C)C)(OC)C(O)CC2 (centres undefined)
inactive: Potency [1] | Potency [2] | Potency [3] | Potency [4]

CC#C[C@@H](CC(=O)O)c1ccc(OCc2ccc(CN3CCC4(C=Cc5ccccc54)CC3)s2)cc1
inactive: Potency [1] | Potency [2] | Potency [3] | Potency [4]

C=CCCN1CCC2(CC1)CN(C(=O)c1c(F)cccc1F)c1ccc(Cl)cc12
inactive: Potency [1] | Potency [2] | Potency [3] | Potency [4]

COc1cc2c(c(OC)c1CC=C(C)C)C[C@H](c1ccc(O)c(CC=C(C)C)c1O)CO2
inactive: Potency [1] | Potency [2] | Potency [3] | Potency [4]

Cn1ncnc1[C@@H]1c2n[nH]c(=O)c3cc(F)cc(c23)N[C@H]1c1ccc(F)cc1
inactive: Potency [1] | Potency [2] | Potency [3] | Potency [4]

COc1ccncc1C(=O)NC(=O)Nc1ccc(-c2ccccc2)c(C(F)(F)F)c1
inactive: Potency [1] | Potency [2] | Potency [3] | Potency [4]

Fc1ccc(-c2nc(-c3ccccc3F)[nH]c2-c2ccncc2)cc1
inactive: Potency [1] | Potency [2] | Potency [3] | Potency [4]

CC(=O)OC1C(O)CC2(C)C(CCC3(C)C2CC=C2C4C5(CCC(CO[C@@H]6O[C@H](CO)[C@@H](O)[C@H](O)[C@H]6O)(OC5=O)C4(C)O)C(O)CC23C)C1(C)C (some centres undefined)
inactive: Potency [1] | Potency [2] | Potency [3] | Potency [4]

COc1cc(O)cc(OC2OC(CO)C(O)C(O)C2O)c1 (centres undefined)
inactive: Potency [1] | Potency [2] | Potency [3] | Potency [4]

C=C1C(=O)OC2C3=C(C)C(=O)CC3C(C)CC(O)C12 (centres undefined)
inactive: Potency [1] | Potency [2] | Potency [3] | Potency [4]

C=CC1(C)CC(O)C(C(=C)C(=O)OC)C(O)C1C(=C)CO (centres undefined)
inactive: Potency [1] | Potency [2] | Potency [3] | Potency [4]

CC(C)(C)c1ccc(C(=O)Nc2cn3cc(-n4ccnc4)ccc3n2)cc1
inactive: Potency [1] | Potency [2] | Potency [3] | Potency [4]

COc1ccc([C@H]2Cc3cccc(O)c3C(=O)O2)cc1OC
inactive: Potency [1] | Potency [2] | Potency [3] | Potency [4]

CCCCCOc1ccc(-c2ccc(-c3ccc(C(=O)N[C@H]4C[C@@H](O)[C@@H](O)NC(=O)[C@@H]5[C@@H](O)[C@@H](C)CN5C(=O)[C@H]([C@@H](C)O)NC(=O)[C@H]([C@H](O)[C@@H](O)c5ccc(O)cc5)NC(=O)[C@@H]5C[C@@H](O)CN5C(=O)[C@H]([C@@H](C)O)NC4=O)cc3)cc2)cc1 ({pTerphenylCO(4''-OnC5H11)}-[Orn(4R-OH,5R-OH)]T[Hyp][hTyr(3S-OH,4S-OH)]T[Pro(3S-OH,4S-Me)]; lactam 1-C)
inactive: Potency [1] | Potency [2] | Potency [3] | Potency [4]

C1=Cc2ccccc2C(=C2CCN(CCCCc3nn[nH]n3)CC2)c2ccccc21
inactive: Potency [1] | Potency [2] | Potency [3] | Potency [4]

COC(=O)c1ccnc(-c2cc(C(=O)Nc3ccc(C4(N)CC4)cc3)ccn2)c1
inactive: Potency [1] | Potency [2] | Potency [3] | Potency [4]

Cc1noc(-c2ccc(-c3ccc(CC(=O)O)cc3)cc2)c1NC(=O)O[C@H](C)c1ccccc1Cl
inactive: Potency [1] | Potency [2] | Potency [3] | Potency [4]

O=C(Nc1ccccc1C(=O)NC1CCCCNC1=O)c1cc2ccccc2s1 (centres undefined)
inactive: Potency [1] | Potency [2] | Potency [3] | Potency [4]

O=S(=O)(NCc1ccccn1)c1ccc(Br)c2ccccc12
inactive: Potency [1] | Potency [2] | Potency [3] | Potency [4]

CCC(C)/C=C(C)/C=C/C1=CC2=CC(=O)C3(C)OC(C)(O)C(C(=O)OC)C3C2=CO1 (centres undefined)
inactive: Potency [1] | Potency [2] | Potency [3] | Potency [4]

C[C@@H](NC(=O)c1ccc(C#Cc2cccc(F)c2)cn1)C(C)(C)O
inactive: Potency [1] | Potency [2] | Potency [3] | Potency [4]

CC/C(C)=C/C(=O)OC1C(OC2(C)CCC3C(C4C(C)CCC42)C3(C)C)OC(C)C(O)C1O (centres undefined)
inactive: Potency [1] | Potency [2] | Potency [3] | Potency [4]

CC(=O)O[C@H]1[C@@]2(O)C[C@H](C)[C@H](OC(=O)c3ccccc3)[C@@H]2[C@@H](OC(=O)CO)[C@]2(OC(C)=O)C[C@H]3C(=O)C(C)(C)C[C@@H]3[C@@]1(C)[C@H]2OC(C)=O
inactive: Potency [1] | Potency [2] | Potency [3] | Potency [4]

COc1cc(CCc2ccc(OCC=C(C)C)cc2)cc(OC)c1OC
inactive: Potency [1] | Potency [2] | Potency [3] | Potency [4]

CCCN1CCC=C(c2cc(-c3ccc(C)cc3)no2)C1
inactive: Potency [1] | Potency [2] | Potency [3] | Potency [4]

CCC(C)c1ccc(NC(=O)Cn2cnc3c2c(=O)n(C)c(=O)n3C)cc1 (centres undefined)
inactive: Potency [1] | Potency [2] | Potency [3] | Potency [4]

Cc1c(F)ccc(C(=O)Nc2cc([N+](=O)[O-])ccc2N2CCN(C)CC2)c1Cl
inactive: Potency [1] | Potency [2] | Potency [3] | Potency [4]

CCC/C=C/C(=O)O[C@H]1CC(C)(C)CC2[C@@]13[C@H](O)C[C@]1(C)[C@@]2(CCC2[C@@]4(C)CC[C@H](O[C@@H]5O[C@H](C(=O)O)[C@@H](O)[C@H](O[C@@H]6O[C@H](CO)[C@H](O)[C@H](O)[C@H]6O[C@@H]6O[C@@H](C)[C@H](O)[C@@H](O)[C@H]6O[C@@H]6OC[C@](O)(CO)[C@H]6O)[C@H]5O[C@@H]5O[C@H](CO)[C@H](O)[C@H](O)[C@H]5O)C(C)(C)C4CC[C@]21C)O[C@H]3O (some centres undefined)
inactive: activity change, negative = cytotoxicity [1] -0.263% [at 6.55 µM] | activity change, negative = cytotoxicity [2] -3.55% [at 6.55 µM] | activity change, negative = cytotoxicity [3] -24.3% [at 6.55 µM] | activity change, negative = cytotoxicity [4] 7.77% [at 6.55 µM]

Cc1sc2c(c1C)C(c1ccc(Cl)cc1)=N[C@H](CC(=O)NCCCCNC(=O)COc1cccc3c1C(=O)N([C@H]1CCC(=O)NC1=O)C3=O)c1nnc(C)n1-2
inactive: Potency [2] | Potency [4]
active: Potency [1] 1580 nM | Potency [3] 1780 nM

COc1ccccc1C(=O)Nc1cccc(NC(=O)c2cccc(C)c2)c1
inactive: Potency [1] | Potency [2] | Potency [3] | Potency [4]

Cc1c(Cl)cccc1S(=O)(=O)Nc1nc(NCCc2ccccc2)nc2c1CN(Cc1ccccc1)CC2
inactive: Potency [1] | Potency [2] | Potency [3] | Potency [4]

Cc1cc2c(c(=O)o1)C=C1CC[C@H]([C@H](C)Cn3cnc(=N)c4[nH]cnc43)C[C@@H]1O2
inactive: Potency [1] | Potency [2] | Potency [3] | Potency [4]

CC12CCC3C1C(c1c(cc(O)c(C(=O)c4ccccc4)c1O)O2)C3(C)C (centres undefined)
inactive: Potency [1] | Potency [2] | Potency [3] | Potency [4]

Cc1nc2c(C(F)(F)F)cccc2nc1-c1ccc(-c2cccc(S(C)(=O)=O)c2)cc1
inactive: Potency [1] | Potency [2] | Potency [3] | Potency [4]

CCCNCCc1ccc(NS(=O)(=O)c2ccc(OC(F)(F)F)cc2)cc1
inactive: Potency [1] | Potency [2] | Potency [3] | Potency [4]

C=C1C(=O)OC2C1CCC1(C)C(O)CCC(=C)C21 (centres undefined)
inactive: Potency [1] | Potency [2] | Potency [3] | Potency [4]

CO[C@@H]1[C@H](O)CCC2(CO2)[C@H]1[C@@]1(C)O[C@@H]1CC=C(C)C (some centres undefined)
inactive: Potency [1] | Potency [2] | Potency [3] | Potency [4]
